Data: ChEMBL document CHEMBL3433997, “St. Jude Leishmania screening dataset” (2016)

Columns and labels:
Assay type in all cases: functional
[1] = target: Solute carrier family 2, facilitated glucose transporter member 1 (Homo sapiens) (UniProt P11166); assay: ST_JUDE_LEISH: Cytotoxicity at 2uM final concentration against transgenic Leishmania Mexicana promastigotes LmGLUT1 that are glucose transport deficient and complemented with the human glucose transporter GLUT1. Activity is measured by DNA content using SYBR green in vitro
[2] = target: Hexose transporter 1 (Plasmodium falciparum) (UniProt O97467); assay: ST_JUDE_LEISH: Cytotoxicity at 2uM final concentration against transgenic Leishmania Mexicana promastigotes LmPfHT that are glucose transport deficient and complemented with the Plasmodium falciparum hexose transporter. Activity is measured by DNA content using SYBR green in vitro
[3] = target: Glucose transporter (Leishmania mexicana) (UniProt O61059); assay: ST_JUDE_LEISH: Cytotoxicity at 2uM final concentration against transgenic Leishmania Mexicana promastigotes LmGT2 that are glucose transport deficient and complemented with the L. Mexicana glucose transporter 2. Activity is measured by DNA content using SYBR green in vitro

Solute carrier family 2, facilitated glucose transporter member 1 (Homo sapiens), sequence (P11166 whole entry): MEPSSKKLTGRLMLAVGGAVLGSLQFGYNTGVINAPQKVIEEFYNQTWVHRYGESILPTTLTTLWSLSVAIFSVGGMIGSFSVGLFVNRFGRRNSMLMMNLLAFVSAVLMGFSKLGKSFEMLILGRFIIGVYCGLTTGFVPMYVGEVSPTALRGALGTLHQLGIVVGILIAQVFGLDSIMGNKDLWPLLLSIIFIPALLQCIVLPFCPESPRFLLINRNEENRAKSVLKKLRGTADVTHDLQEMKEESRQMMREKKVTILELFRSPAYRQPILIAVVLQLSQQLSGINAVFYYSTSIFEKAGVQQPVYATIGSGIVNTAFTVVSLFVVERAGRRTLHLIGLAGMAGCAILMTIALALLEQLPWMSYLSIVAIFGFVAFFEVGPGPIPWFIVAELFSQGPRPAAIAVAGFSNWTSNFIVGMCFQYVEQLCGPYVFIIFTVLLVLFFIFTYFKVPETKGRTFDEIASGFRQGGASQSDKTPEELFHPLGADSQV

CC(C)C[C@H](NC(=O)c1ccc(OCCN2CCOCC2)cc1)C(=O)N[C@H](/C=N/N1CC(=O)NC1=O)CCc1ccccc1
inhibition [1]: 3.3%
inhibition [2]: 4.15%
inhibition [3]: 2.88%

O=C(Nc1ccsc1)Nc1cccc(-c2cccc(-c3nc4cc(F)ccc4[nH]3)c2)c1
inhibition [1]: 2.33%
inhibition [2]: 2.8%
inhibition [3]: -5.19%

Cc1[nH]c(C)c(-c2ccc(OCc3cccc(C(F)(F)F)c3)nc2)c(=O)c1Br
inhibition [1]: 44.5%
inhibition [2]: 64.4%
inhibition [3]: 35%

Cc1cc(N(C)C)nc(Nc2ccc(NC(=O)c3ccccc3Cl)cc2)n1
inhibition [1]: -1.66%
inhibition [2]: 5.72%
inhibition [3]: -4.81%

CCCc1cc(C)ccc1OCCCON1C(NC(=O)OCC)=NC(NC(=O)OCC)=NC1(C)C
inhibition [1]: -0.11%
inhibition [2]: 1.76%
inhibition [3]: -0.57%

CCCNC(=O)c1cncc(-c2ccc(CNC(CC)c3ccccc3)cc2)c1 (stereo not drawn)
inhibition [1]: -0.02%
inhibition [2]: 0.28%
inhibition [3]: -0.14%

CC1(C)NC(N)=NC(=N)N1OCOc1cc(Cl)c(Cl)cc1Cl
inhibition [1]: -2.15%
inhibition [2]: 0.84%
inhibition [3]: 6.16%

COc1ccc(CN2CCC(Oc3cccc(NC(=O)c4ccc(C(F)(F)F)cc4)c3)CC2)cc1
inhibition [1]: 0.69%
inhibition [2]: 1.18%
inhibition [3]: 3.45%

CCNc1cc(C(=O)N[C@@H](Cc2ccccc2)[C@H](O)CNC(CC)c2cccc(Cl)c2)cc(N2CCCCS2(=O)=O)c1 (stereo partly drawn)
inhibition [1]: 4.81%
inhibition [2]: 1.05%
inhibition [3]: -0.27%

O=C(NCCCCCN1CCC(c2c[nH]c3ccccc23)CC1)Nc1ccc(Cl)cc1Cl
inhibition [1]: 2.57%
inhibition [2]: 2.01%
inhibition [3]: 2.92%

O=C(NCC1CC1)C1CCN(C(c2ccccc2)c2nc3ccccc3s2)CC1 (stereo not drawn)
inhibition [1]: -0.89%
inhibition [2]: -1.39%
inhibition [3]: -4.85%

Cc1ccccc1C(O)CNc1ccnc(Nc2cccc(C#N)c2)n1 (stereo not drawn)
inhibition [1]: 3.5%
inhibition [2]: 4.38%
inhibition [3]: 0.24%

CC(C)CNCc1cccc(-c2cccc(CNc3ccc4ncccc4c3)c2)c1
inhibition [1]: 2.92%
inhibition [2]: 1.32%
inhibition [3]: 2.08%

NCC1CCCN1Cc1cccc(-c2cccc(-c3nc4cc(F)ccc4[nH]3)c2)c1 (stereo not drawn)
inhibition [1]: 0.19%
inhibition [2]: 0.88%
inhibition [3]: 1.02%

COc1cc(NC(=O)c2nn(CCCN3CCC(N4CCCC4)CC3)cc2-c2ccc(Cl)c(Cl)c2)cc(OC)c1OC
inhibition [1]: 1.76%
inhibition [2]: 2.09%
inhibition [3]: 1.96%

CCc1cn(C)c2c(N3CCCC3=O)cc(C(=O)N[C@@H](Cc3ccccc3)[C@H](O)CNC(C)(C)c3cccc(OC)c3)cc12
inhibition [1]: 4.6%
inhibition [2]: 2.52%
inhibition [3]: 7.65%
